Data as given in PubChem BioAssay (NCATS).
Inconclusive results are not listed. Entries that show only a call come without a potency. Active and inactive are the calls of the source. Unless noted, calls come from the whole dose curve; as a rule, active = well fitted curve in the direction sought with a large enough effect; inconclusive = small, poorly fitted or top-dose-only effect, or another doubt; inactive = no such curve, though single readings can be large; an effect the other way counts as inactive or inconclusive.

Columns and labels:
[1] = target: Beta-2 adrenergic receptor (Homo sapiens) (UniProt P07550); assay: qHTS validation assay of beta-arrestin-biased ligands of beta2-adrenergic receptor (AID 485366)
Chain of Beta-2 adrenergic receptor (Homo sapiens) (P07550 whole entry, looked up): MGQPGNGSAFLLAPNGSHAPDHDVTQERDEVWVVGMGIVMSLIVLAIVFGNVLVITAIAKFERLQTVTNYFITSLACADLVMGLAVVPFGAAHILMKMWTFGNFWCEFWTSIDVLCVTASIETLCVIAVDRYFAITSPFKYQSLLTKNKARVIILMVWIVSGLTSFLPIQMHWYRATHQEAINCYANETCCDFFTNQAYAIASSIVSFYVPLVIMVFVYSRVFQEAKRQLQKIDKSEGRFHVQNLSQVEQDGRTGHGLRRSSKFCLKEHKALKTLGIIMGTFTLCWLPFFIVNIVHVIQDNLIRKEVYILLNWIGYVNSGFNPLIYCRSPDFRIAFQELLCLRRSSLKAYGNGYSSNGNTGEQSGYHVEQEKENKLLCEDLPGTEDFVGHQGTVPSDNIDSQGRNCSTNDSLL
Outline: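 qHTS, Tango cells, 1500 cells/well, DMEM + 1% FBS. Cpd 18 hr at 37 degrees C. Luciferin/ATP/CoA detection mix, 15 min RT, luminescence read. %Activity from corrected signal; CRC fit, curve class.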

[2] = target: ATP-dependent 6-phosphofructokinase (Trypanosoma brucei brucei) (UniProt O15648); assay: qHTS Validation Assay to Find Inhibitors of T. brucei phosphofructokinase (AID 485368)
Chain of ATP-dependent 6-phosphofructokinase (Trypanosoma brucei brucei) (O15648 whole entry, looked up): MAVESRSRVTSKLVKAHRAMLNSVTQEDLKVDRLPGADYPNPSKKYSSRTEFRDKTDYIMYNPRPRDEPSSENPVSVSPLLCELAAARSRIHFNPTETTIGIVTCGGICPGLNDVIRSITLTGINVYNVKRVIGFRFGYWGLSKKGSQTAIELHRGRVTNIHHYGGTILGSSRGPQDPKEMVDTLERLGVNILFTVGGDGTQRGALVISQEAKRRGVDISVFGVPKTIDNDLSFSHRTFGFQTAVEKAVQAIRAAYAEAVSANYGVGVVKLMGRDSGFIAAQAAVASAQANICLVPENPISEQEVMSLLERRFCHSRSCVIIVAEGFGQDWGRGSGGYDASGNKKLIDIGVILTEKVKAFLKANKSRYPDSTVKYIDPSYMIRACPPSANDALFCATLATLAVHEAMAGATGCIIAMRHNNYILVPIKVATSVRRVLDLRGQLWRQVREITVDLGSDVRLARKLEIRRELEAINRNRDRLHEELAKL
Outline: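 Luminescent ADP detection measures PFK turnover of fructose-6-phosphate (0.5 mM) with ATP (0.1 mM) at pH 8.0. Reaction runs 45 min at room temperature with 1.25 nM enzyme; inhibitors tested as titrations up to 57 uM.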

[3] = Quantitative high throughput screen for delayed death inhibitors of the malarial parasite plastid, 96 hour incubation (AID 488745); note: nearly all actives have a fitted effect of over 70% in size; note: potency is the fitted concentration of half-maximal effect
Outline: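 Decreased firefly luciferase luminescence indicates inhibited growth of reporter-integrated P. falciparum after two generations (96 h, 37 C, 5% CO2). Infected erythrocytes at 0.1% parasitemia, 2% hematocrit, in Albumax-supplemented RPMI 1640.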

[4] = Quantitative high throughput screen for delayed death inhibitors of the malarial parasite plastid, 48 hour incubation (AID 488752); note: nearly all actives have a fitted effect of over 65% in size; note: potency is the fitted concentration of half-maximal effect
Outline: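 One-generation (48 h) growth assay: a decrease in luciferase signal from an integrated reporter in P. falciparum-infected red cells (0.1% parasitemia, 2% hematocrit) after compound exposure at 37 C indicates parasite inhibition.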

[5] = target: Thioredoxin reductase 1, cytoplasmic (Rattus norvegicus) (UniProt O89049); assay: qHTS Assay for Inhibitors of Mammalian Selenoprotein Thioredoxin Reductase 1 (TrxR1) (AID 488773); conditions: Potency: inhibition; note: nearly all actives have a fitted effect of over 40% in size; note: potency is the fitted concentration of half-maximal effect
Chain of Thioredoxin reductase 1, cytoplasmic (Rattus norvegicus) (O89049 whole entry, looked up): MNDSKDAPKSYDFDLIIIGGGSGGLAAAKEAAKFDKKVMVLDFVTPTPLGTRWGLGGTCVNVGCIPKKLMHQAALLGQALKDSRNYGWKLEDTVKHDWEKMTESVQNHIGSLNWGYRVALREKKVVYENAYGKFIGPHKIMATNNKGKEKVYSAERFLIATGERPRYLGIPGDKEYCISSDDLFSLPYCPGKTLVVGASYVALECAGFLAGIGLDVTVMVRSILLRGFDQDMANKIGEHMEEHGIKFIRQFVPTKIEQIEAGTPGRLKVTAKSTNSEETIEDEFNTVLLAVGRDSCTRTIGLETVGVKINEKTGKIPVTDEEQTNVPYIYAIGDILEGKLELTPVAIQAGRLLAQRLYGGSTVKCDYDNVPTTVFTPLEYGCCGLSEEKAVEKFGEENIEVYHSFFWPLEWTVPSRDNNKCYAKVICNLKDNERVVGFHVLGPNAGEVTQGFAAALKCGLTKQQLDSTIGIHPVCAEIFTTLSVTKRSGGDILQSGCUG
Outline: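 Inhibition is scored from the loss of NADPH fluorescence between first and last reads of an 8-min kinetic run. Selenite (400 uM) was the substrate, added after 15 min compound preincubation at room temperature.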

[6] = target: Flap endonuclease 1 (Homo sapiens) (UniProt P39748); assay: qHTS Validation Assay for the Inhibitors of Human Flap endonuclease 1 (FEN1) (AID 488816); note: potency is the fitted concentration of half-maximal effect
Chain of Flap endonuclease 1 (Homo sapiens) (P39748 whole entry, looked up): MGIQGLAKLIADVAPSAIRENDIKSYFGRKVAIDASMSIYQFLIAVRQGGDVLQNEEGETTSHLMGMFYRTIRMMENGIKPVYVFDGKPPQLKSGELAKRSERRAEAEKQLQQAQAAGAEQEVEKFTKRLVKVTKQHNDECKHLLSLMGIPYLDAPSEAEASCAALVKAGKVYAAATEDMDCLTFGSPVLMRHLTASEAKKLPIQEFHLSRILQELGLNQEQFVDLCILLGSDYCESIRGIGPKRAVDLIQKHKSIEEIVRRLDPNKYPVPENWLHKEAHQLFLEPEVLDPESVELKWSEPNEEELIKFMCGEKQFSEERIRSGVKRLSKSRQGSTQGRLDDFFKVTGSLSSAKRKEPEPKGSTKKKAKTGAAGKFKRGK
Outline: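 Steps: add FEN1 (10 nM reagent) or buffer only; pin compounds; hold 15 min at room temperature; start with substrate, 50 nM final; read at 0 and 15 min; correct, normalize and fit a four-parameter Hill curve.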

[7] = target: M-phase phosphoprotein 8 (Homo sapiens) (UniProt Q99549); assay: qHTS Validation Assay for Inhibitors for MPP8 Chromodomain Interactions with Methylated Histone Tails (AID 488949); note: nearly all actives have a fitted effect of over 55% in size; note: potency is the fitted concentration of half-maximal effect
Chain of M-phase phosphoprotein 8 (Homo sapiens) (Q99549 whole entry, looked up): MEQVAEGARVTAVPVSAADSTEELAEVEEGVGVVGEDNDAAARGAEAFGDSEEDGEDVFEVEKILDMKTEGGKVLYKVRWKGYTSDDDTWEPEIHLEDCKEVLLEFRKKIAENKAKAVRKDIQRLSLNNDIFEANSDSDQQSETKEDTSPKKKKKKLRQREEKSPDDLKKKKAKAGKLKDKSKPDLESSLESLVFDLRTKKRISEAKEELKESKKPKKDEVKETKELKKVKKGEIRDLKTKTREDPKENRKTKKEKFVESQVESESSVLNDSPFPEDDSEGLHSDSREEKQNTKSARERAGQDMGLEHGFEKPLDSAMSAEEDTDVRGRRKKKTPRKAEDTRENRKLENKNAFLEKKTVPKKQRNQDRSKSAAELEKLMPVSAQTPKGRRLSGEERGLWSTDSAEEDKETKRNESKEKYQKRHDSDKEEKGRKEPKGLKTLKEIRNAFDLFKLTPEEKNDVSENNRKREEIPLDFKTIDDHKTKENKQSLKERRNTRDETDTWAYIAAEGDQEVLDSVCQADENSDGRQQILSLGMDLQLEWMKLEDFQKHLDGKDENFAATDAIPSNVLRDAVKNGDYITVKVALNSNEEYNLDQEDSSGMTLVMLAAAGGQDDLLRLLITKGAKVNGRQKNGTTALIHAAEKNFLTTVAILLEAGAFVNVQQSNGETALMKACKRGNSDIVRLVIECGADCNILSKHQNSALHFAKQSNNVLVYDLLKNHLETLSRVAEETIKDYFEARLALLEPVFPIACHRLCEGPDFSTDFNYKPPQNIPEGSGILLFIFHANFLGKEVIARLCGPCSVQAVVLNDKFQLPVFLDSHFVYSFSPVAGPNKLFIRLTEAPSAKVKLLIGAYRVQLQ
Outline: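 Disruption of the preformed MPP8–trimethyl-H3K9 peptide complex (both 50 nM, 30 min, RT) is measured after 30 min compound exposure, using AlphaScreen proximity beads; aurintricarboxylic acid titration serves as plate control.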

[8] = target: Methanococcus maripaludis chaperonin (MmCpn) (UniProt Q6LX38); assay: High-Throughput Screening for Modulators of Cytosolic Chaperonin Activity: MmCpn Primary Screen (AID 488978);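 note: 50 nM MmCpn enzyme hydrolysing 30 µM ATP at 37 °C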
Chain of Methanococcus maripaludis chaperonin (MmCpn) (Q6LX38 1-543): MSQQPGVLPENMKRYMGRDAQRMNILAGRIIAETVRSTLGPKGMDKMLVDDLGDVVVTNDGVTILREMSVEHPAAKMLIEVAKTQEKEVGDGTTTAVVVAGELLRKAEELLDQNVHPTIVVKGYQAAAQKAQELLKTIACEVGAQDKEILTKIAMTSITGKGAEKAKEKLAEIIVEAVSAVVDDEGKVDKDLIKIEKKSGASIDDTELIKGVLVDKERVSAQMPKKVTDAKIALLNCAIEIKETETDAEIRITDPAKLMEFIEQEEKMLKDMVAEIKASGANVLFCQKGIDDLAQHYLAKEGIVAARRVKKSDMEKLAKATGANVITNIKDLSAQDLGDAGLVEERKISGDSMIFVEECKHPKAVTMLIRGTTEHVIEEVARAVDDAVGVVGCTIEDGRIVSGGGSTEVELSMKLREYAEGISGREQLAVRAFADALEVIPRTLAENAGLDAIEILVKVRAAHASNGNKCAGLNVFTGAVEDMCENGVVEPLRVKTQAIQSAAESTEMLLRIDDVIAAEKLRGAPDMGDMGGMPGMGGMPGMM
Outline: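 Measures ATPase turnover of the M. maripaludis chaperonin (50 nM final) against 30 uM ATP over 10 min at 37C, with compound added 5 min beforehand at room temperature. ADP is quantified by HTRF immunodetection.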

[9] = target: Transient receptor potential cation channel subfamily V member 1 (Homo sapiens) (UniProt Q8NER1); assay: HTS Assay for Compounds that Act as Enhancers of the Vanilloid Receptor 1 (AID 488979)
Chain of Transient receptor potential cation channel subfamily V member 1 (Homo sapiens) (Q8NER1 whole entry, looked up): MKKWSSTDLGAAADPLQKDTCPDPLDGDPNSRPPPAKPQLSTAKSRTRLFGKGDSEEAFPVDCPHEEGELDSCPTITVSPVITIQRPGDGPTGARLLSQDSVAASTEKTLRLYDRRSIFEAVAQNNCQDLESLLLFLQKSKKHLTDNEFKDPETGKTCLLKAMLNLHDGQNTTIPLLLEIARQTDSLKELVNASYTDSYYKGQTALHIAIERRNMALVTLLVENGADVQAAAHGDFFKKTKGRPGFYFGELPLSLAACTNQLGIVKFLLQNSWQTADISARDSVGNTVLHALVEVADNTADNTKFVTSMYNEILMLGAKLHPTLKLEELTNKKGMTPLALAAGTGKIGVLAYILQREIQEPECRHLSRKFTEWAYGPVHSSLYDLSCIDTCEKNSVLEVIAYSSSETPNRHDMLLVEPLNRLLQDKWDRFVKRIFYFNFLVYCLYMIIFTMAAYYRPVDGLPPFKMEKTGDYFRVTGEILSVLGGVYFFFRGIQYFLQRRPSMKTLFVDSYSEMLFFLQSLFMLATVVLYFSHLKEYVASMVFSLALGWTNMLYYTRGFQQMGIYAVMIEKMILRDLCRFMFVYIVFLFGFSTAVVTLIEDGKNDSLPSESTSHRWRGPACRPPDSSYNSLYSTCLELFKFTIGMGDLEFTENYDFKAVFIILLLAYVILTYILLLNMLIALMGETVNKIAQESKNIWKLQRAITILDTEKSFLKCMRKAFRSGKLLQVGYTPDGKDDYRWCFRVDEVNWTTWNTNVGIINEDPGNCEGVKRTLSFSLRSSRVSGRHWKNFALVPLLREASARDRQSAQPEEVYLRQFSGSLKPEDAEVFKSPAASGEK
Outline: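 TRPV1-expressing cells loaded with Fluo-8 calcium dye; compounds added and calcium influx read kinetically for 3 min (agonist phase), then capsaicin at EC20 added and read 2 min more for enhancement. Fluorescence ex 480/em 520 nm.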

[10] = target: Thyrotropin receptor (Homo sapiens) (UniProt P16473); assay: qHTS Assay for Antagonists of the Thyroid Stimulating Hormone Receptor (AID 488980); note: series mostly up to about 58 µM
Outline: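 Cells expressing human TSHR (HEK293) are dispensed in HBSS/HEPES containing 70 uM RO 20-1724, compound is added, then TSH at EC80 (4 nM final). Antibody in lysis buffer follows, 30 minutes at room temperature before HTRF detection.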

[11] = target: D(1A) dopamine receptor (Homo sapiens) (UniProt P21728); assay: HTS Assay for Allosteric Agonists of the Human D1 Dopamine Receptor: Primary Screen for Agonists (AID 488981)
Outline: (§1)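 Tetracycline-induced HEK293 T-REx cells force-coupled to calcium signalling were incubated overnight at 30 C and dye-loaded at room temperature. Calcium flux over 180 s after compound addition flagged agonists; a further 180 s read after EC20 dopamine flagged potentiators.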

[12] = target: D(1A) dopamine receptor (Homo sapiens) (UniProt P21728); assay: HTS Assay for Allosteric Agonists of the Human D1 Dopamine Receptor: Primary Screen for Potentiators (AID 488982); note: potency is the fitted concentration of half-maximal effect
Outline: as §1

[13] = target: D(1A) dopamine receptor (Homo sapiens) (UniProt P21728); assay: HTS Assay for Allosteric Agonists of the Human D1 Dopamine Receptor: Primary Screen for Antagonists (AID 488983);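 note: calcium flux response to an EC80 dopamine challenge measured with no-wash dye; nearly all actives have a fitted effect of over 65% in size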; note: potency is the fitted concentration of half-maximal effect
Outline: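 Calcium-flux read-out in inducible HEK293 T-REx cells expressing D1, dye-loaded 30–90 min at room temperature. Kinetic reads: 180 s after compound (agonist phase), then 180 s after an EC80 dopamine challenge.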

[14] = Validation screen for small molecules that induce genotoxicity in human embryonic kidney (HEK293T) cells expressing luciferase-tagged ELG1 (AID 493106)
Outline: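 ELG1-luciferase reporter readout (ONE-Glo, 30 min, room temperature) after 16 hr compound treatment at 37 °C of HEK293T cells at 2,000 per well. Rising luminescence flags genotoxic stress.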

[15] = target: ATPase family AAA domain-containing protein 5 (Homo sapiens) (UniProt Q96QE3); assay: Validation screen for small molecules that inhibit ELG1-dependent DNA repair in human embryonic kidney (HEK293T) cells expressing luciferase-tagged ELG1 (AID 493107);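 note: series mostly up to about 46 µM; inhibitors lower the ELG1-luciferase luminescence signal; nearly all actives have a fitted effect of over 70% in size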
Outline: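 Luciferase read-out, ONE-Glo, 30 min at room temperature, follows 16 h co-exposure at 37 C of compound and the DNA-damaging agent 5-fluorouridine. Cells: HEK293T with ELG1-luciferase fusion, 2,000 per well, DMSO as vehicle.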

[16] = target: Thyrotropin-releasing hormone receptor (Homo sapiens) (UniProt P34981); assay: qHTS for Small Molecule Agonists and Allosteric Enhancers of Human TRH Receptor: Validation Screen for Agonists (AID 493127;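 active = calcium activation more than 3 SD above the typical response in the agonist read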;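 note: intracellular calcium rise by fluo-8 fluorescence before TRH EC20 addition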); conditions: TRH receptor agonist cell assay; at 2 µM; stronger effect = higher value
Chain of Thyrotropin-releasing hormone receptor (Homo sapiens) (P34981 whole entry, looked up): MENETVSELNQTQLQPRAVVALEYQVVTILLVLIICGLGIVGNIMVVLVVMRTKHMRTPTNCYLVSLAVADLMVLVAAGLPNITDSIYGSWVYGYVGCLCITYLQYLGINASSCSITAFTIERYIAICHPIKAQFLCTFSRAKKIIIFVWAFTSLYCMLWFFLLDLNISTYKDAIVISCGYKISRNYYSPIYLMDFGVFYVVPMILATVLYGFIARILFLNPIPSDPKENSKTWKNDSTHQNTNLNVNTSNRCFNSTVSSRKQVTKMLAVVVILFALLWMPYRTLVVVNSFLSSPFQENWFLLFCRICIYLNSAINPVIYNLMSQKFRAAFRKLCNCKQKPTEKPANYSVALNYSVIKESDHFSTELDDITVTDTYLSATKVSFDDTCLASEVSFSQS
Outline: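 Compound-evoked intracellular calcium release in fluo-8-loaded TRHR cells, read kinetically on FDSS (Ex 480/Em 530, 1 s/cycle) after 23 nL pintool transfer. Agonist phase preceded 10 nM TRH EC20 addition.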

[17] = Nrf2 qHTS screen for inhibitors: Validation (AID 493153; active = well fitted inhibition curve with a large enough effect in the main read-out, with a control signal flat, not every such curve was filed as active); conditions: Potency: luciferase luminescence; viability change: measured here: cytotoxicity max response
Outline: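 Concentration-response on A549 ARE_Fluc reporter cells exposed 18-24 h at 37 C, 5% CO2. Cytotoxicity read first by CellTiter-Fluor fluorescence (Ex 405/Em 525), then Nrf2 inhibition by BugLite luminescence after 15 min.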

[18] = target: Thioredoxin reductase 1, cytoplasmic (Rattus norvegicus) (UniProt O89049); assay: qHTS Assay for Substrates of Mammalian Selenoprotein Thioredoxin Reductase 1 (TrxR1) (AID 488772);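 note: series mostly up to about 57 µM; a drop in NADPH fluorescence below the no-compound background marks a TrxR1 substrate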
Outline: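 In this dual-purpose format, potential substrates are identified from the first fluorescence read after selenite addition, not from the 8-minute delta. Rat enzyme is preincubated with NADPH and then with compound at ~22 deg C.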

[19] = target: Chromobox protein homolog 1 (Homo sapiens) (UniProt P83916); assay: qHTS Validation Assay for Inhibitors of HP1-beta Chromodomain Interactions with Methylated Histone Tails (AID 488953); note: nearly all actives have a fitted effect of over 50% in size; note: potency is the fitted concentration of half-maximal effect
Chain of Chromobox protein homolog 1 (Homo sapiens) (P83916 whole entry, looked up): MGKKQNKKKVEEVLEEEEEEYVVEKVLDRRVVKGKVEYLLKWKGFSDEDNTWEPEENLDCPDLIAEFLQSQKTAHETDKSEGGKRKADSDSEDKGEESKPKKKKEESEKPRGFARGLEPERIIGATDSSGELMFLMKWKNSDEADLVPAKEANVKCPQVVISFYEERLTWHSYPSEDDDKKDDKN
Outline: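 AlphaScreen proximity signal from streptavidin donor and nickel chelate acceptor beads (final 10 ug/mL) after 30 min dark incubation. Compounds had 30 min at room temperature with preformed complex of 50 nM HP1-beta and 50 nM b-H3(1-18)K9me3 in PBS pH 7.4 with 0.01% Tween-20.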

Row | Compound | outcome [1] | Potency [2] | Potency [3] | Potency [4] | Potency [5] | Potency [6] | Potency [7] | outcome [8] | outcome [9] | outcome [10] | outcome [11] | Potency [12] | Potency [13] | Potency [14] | outcome [15] | activation [16] | Potency [17] | viability change [17] [%] | outcome [18] | Potency [19]
1 | OC(CN1CCN(c2cccc(Cl)c2)CC1)C(c1ccccc1)c1ccccc1 (stereo not given) | inactive | inactive | inactive | inactive | inactive | inactive | inactive | inactive | inactive | inactive | inactive | inactive | inactive | inactive | inactive | 2.44% (inactive) | inactive | 1.98 | – | –
2 | O=c1c(O)c(-c2ccc(O)cc2O)oc2cc(O)cc(O)c12 | inactive | – | inactive | inactive | inactive | 2.38 µM (active) | 39.8 µM (active) | inactive | – | inactive | inactive | – | inactive | inactive | inactive | 0.938% (inactive) | – | – | inactive | 39.8 µM (active)
3 | CN(C)CCCC1(c2ccc(F)cc2)OCc2cc(C#N)ccc21 (stereo not given) | inactive | – | inactive | inactive | inactive | inactive | inactive | inactive | – | inactive | inactive | inactive | – | inactive | inactive | 3.31% (inactive) | – | – | inactive | inactive
4 | NC(=NCc1ccccc1)NC(=O)c1nc(Cl)c(N)nc1N | inactive | inactive | 2.62 µM (active) | 2.94 µM (active) | inactive | – | inactive | inactive | inactive | inactive | inactive | inactive | 5.01 µM (active) | inactive | inactive | 0.438% (inactive) | – | – | inactive | inactive
5 | COc1ccccc1N1CCN(CCN(C(=O)C2CCCCC2)c2ccccn2)CC1 | inactive | inactive | inactive | inactive | inactive | inactive | inactive | inactive | inactive | inactive | inactive | inactive | inactive | inactive | inactive | -4.06% (inactive) | – | – | inactive | inactive
6 | Oc1ccc2ccccc2c1SSc1c(O)ccc2ccccc12 | inactive | inactive | – | – | inactive | inactive | – | inactive | – | – | inactive | – | inactive | inactive | inactive | – | – | – | inactive | 0.006 µM (active)
7 | O=C1NC(=O)C(c2ccccc2[N+](=O)[O-])=C1Nc1ccc(O)c(Cl)c1 | inactive | – | – | inactive | 2.67 µM (active) | 18.9 µM (active) | 56.2 µM (active) | inactive | inactive | inactive | inactive | 5.17 µM (active) | inactive | inactive | – | 1.69% (inactive) | – | – | inactive | 35.5 µM (active)
8 | CC1(C)C(=O)N(CCN2CCC(C(=O)c3ccc(F)cc3)CC2)c2ccccc21 | inactive | – | – | – | inactive | inactive | inactive | inactive | inactive | inactive | inactive | inactive | 4.47 µM (active) | inactive | – | 3.12% (inactive) | – | – | inactive | –
9 | CC1(C)NC(=O)N(c2ccc([N+](=O)[O-])c(C(F)(F)F)c2)C1=O | inactive | inactive | inactive | inactive | inactive | inactive | inactive | inactive | inactive | inactive | inactive | inactive | inactive | inactive | inactive | -3.25% (inactive) | – | – | inactive | inactive
